Compound activity (PubChem)
SSB-PriA inh: K. pneumoniae PriA-SSBct interaction inhibition; AlphaScreen SSBct-PriA binding, biotinylated peptide; inhibition, % at 33 µM; hit rate 0.6% among 430,000; in the data active = inhibition mostly above about 37%, no sharp cut-off; inactive = mostly below about 20%
PfHsp40 rescue: restores yeast growth despite PfHsp40 toxicity | growth rescue, % at 12.5 µM | S. cerevisiae expressing PfHsp40, growth rescue, ATP luminescence | AID 504582 | hit rate 0.68% among 340,000; in the data active = growth rescue above about 28%, passing the limit was not always enough; inconclusive = no clear call, values can overlap the other calls;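 note: yeast W303a lacking pdr1 and pdr3 grown in galactose medium; growth measured after three days at 30 °C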
BJeLR viability: kills HRASV12-expressing BJeLR cells. BJeLR (HRASV12) viability, CellTiter-Glo ATP luminescence, 48 h. inhibition, % (no concentration beside the values). hit rate 0.17% among 300,000. AID 1554; in the data active = inhibition above about 50%; inconclusive = no clear call, values can overlap the other calls
PrPC surface inh: cell surface PrPC inhibition, primary TR-FRET screen. P04156. TR-FRET read-out. inhibition, % at 13.8 µM. hit rate 0.43% among 370,000; in the data active = inhibition above about 24%
Yp Topo-I inh: Y. pestis Topo-I inhibition via cleavage products; Y. pestis Topo-I cleavage product accumulation, plate reader; hit rate 0.064% among 360,000; activity, % at 10 µM; in the data active = activity above about 50%, passing the limit was not always enough; inconclusive = no clear call, values can overlap the other calls
PrP 5UTR inh: inhibition of PrP 5' UTR reporter expression. cell-based PrP 5' UTR mRNA reporter, plate reader. inhibition, % (test concentration not listed). hit rate 0.35% among 340,000. AID 488862; in the data active = inhibition above about 52%
PrP 5UTR single: prion 5' UTR mRNA inhibition, cherry-pick retest | shares compounds with PrP 5UTR inh | cell-based prion protein 5' UTR reporter, plate reader | hit rate 48% among 1,100 | inhibition, % at 2.5 µM; in the data active = inhibition above about 54%; inconclusive = no clear call, values can overlap the other calls
PrPC confirm: cell surface PrPC inhibition, TR-FRET confirmation. inhibition, % at 13.8 µM. AID 743200. shares compounds with PrPC surface inh. hit rate 65% among 1,500. cell surface PrPC level; in the data active = inhibition above about 25%
LD9 cytotox: counter-screen for PrPc inhibitors: cytotoxicity in LD9 cells | shares compounds with PrPC surface inh | luminescence viability | inhibition, % at 13.8 µM | hit rate 29% among 1,500 | AID 743201; in the data active = inhibition above about 9.5%
Each line names hits and unclear results; the compound was inactive in the other large screens (follow-up assays come after a bar, where shown). Rows were chosen to be rich in hits. Some 1.7% of all compounds tested hit in one or more screens of this group.

COc1cccc(Nc2nnc(CC(=O)NC3CCCC3)s2)c1	none (no result: PfHsp40 rescue, BJeLR viability, PrPC surface inh, Yp Topo-I inh, PrP 5UTR inh)
CC1=CC2OC3CC4OC(=O)C=CC=CC(C(C)O)OCC(O)C5(C)OC5C(=O)OCC2(CC1O)C4(C)C31CO1 (stereo not given)	PrPC surface inh 88.8, PrP 5UTR inh 93.9 (no result: SSB-PriA inh, PfHsp40 rescue, BJeLR viability) | PrP 5UTR single 92.7 | PrPC confirm 96.0 | LD9 cytotox 59.8
O=C(Nc1ccc(N2CCOCC2)cc1)c1cnsn1	PrP 5UTR inh 67.6 | PrP 5UTR single 76.8
Cc1ccc(NC(=O)CSc2ccc(NC(=O)C(C)C)nn2)cc1Cl	none (no result: PfHsp40 rescue, BJeLR viability, PrPC surface inh, Yp Topo-I inh, PrP 5UTR inh)
O=C(NCCn1ccc2ccccc21)C1CCCCC1	none
Cc1ccc(-c2cc(N)n[nH]2)cc1	none
CC1=CC2OC3CC4OC(=O)C=CC=CC(=O)OCCC(C)C(O)C(=O)OCC2(CC1)C4(C)C31CO1 (stereo not given)	PrPC surface inh 81.9, PrP 5UTR inh 94.0 (no result: SSB-PriA inh, PfHsp40 rescue, BJeLR viability) | PrP 5UTR single 93.5 | PrPC confirm 93.5 | LD9 cytotox 69.0
CCOC(=O)C1(CC)Oc2ccccc2C(c2ccc(OC)cc2)=C1C(=O)OC (stereo not given)	PrP 5UTR inh 71.5 (no result: BJeLR viability) | PrP 5UTR single inactive
CC(C)(C)c1ccc(-c2cc(N)n[nH]2)cc1	PrP 5UTR inh 63.7 | PrP 5UTR single inconclusive
CC(C)(O)/C=C/C(=O)C(C)(O)C1C(O)CC2(C)C3CC=C4C(C=C(O)C(=O)C4(C)C)C3(C)C(=O)CC12C (stereo not given)	PrPC surface inh 34.5, PrP 5UTR inh 70.0 (no result: BJeLR viability) | PrP 5UTR single 90.4 | PrPC confirm 32.7 | LD9 cytotox 13.5
CCCCCc1ccc(OCCCC[n+]2ccc(C)cc2)c(CCCCC)c1	none (no result: BJeLR viability)
O=C(COc1cccc(C(F)(F)F)c1)NNC(=O)c1ccc(=O)[nH]c1	PrP 5UTR inh 65.5 (no result: BJeLR viability) | PrP 5UTR single inactive
COC(=O)C(O)(c1ccc(N(C)C)cc1)C(F)(F)F (stereo not given)	PrP 5UTR inh 66.0 | PrP 5UTR single inactive
c1cc2c(cc1C1=NNC(=NC3CC3)SC1)OCCO2	PrP 5UTR inh 90.8 | PrP 5UTR single 91.2
O=C1N(c2ccccc2)C[C@@H]2C[C@@H](c3cc4ccccc4o3)N3CCC[C@@]123	BJeLR viability 51.1, PrPC surface inh 39.7, PrP 5UTR inh 58.7 | PrP 5UTR single 73.6 | PrPC confirm 54.2 | LD9 cytotox 25.2
CC1CCOC(=O)C=CC=CC(=O)OC2CC3OC4C5OC5(C)C(O)CC4(COC(=O)C1O)C2(C)C31CO1 (stereo not given)	PrPC surface inh 83.8, PrP 5UTR inh 82.2 (no result: SSB-PriA inh, PfHsp40 rescue, BJeLR viability) | PrP 5UTR single 91.5 | PrPC confirm 100.7 | LD9 cytotox 45.8
Cc1ccc(SC(C)c2nc(-c3ccccc3)no2)cc1 (stereo not given)	PrP 5UTR inh 74.6 | PrP 5UTR single inactive
OC(COCC1CC2CCC1C2)CN1CCN(C(c2ccccc2)c2ccccc2)CC1 (stereo not given)	none (no result: PfHsp40 rescue, BJeLR viability, PrPC surface inh, Yp Topo-I inh, PrP 5UTR inh)
OCC1=C[C@@H](O)[C@@H]2C=CO[C@@H](O[C@@H]3O[C@H](CO)[C@@H](O)[C@H](O)[C@H]3O)[C@H]12	PrP 5UTR inh 65.4 (no result: BJeLR viability) | PrP 5UTR single inactive
COc1ccccc1NC(=O)c1ccc2noc(-c3ccccc3)c2c1	none (no result: PfHsp40 rescue, BJeLR viability, PrPC surface inh, Yp Topo-I inh, PrP 5UTR inh)
O=C(O)c1cc(S(=O)(=O)N2CCOCC2)c(Sc2ccccn2)cc1Sc1ccccn1	PrP 5UTR inh 68.8 | PrP 5UTR single inactive
Cc1cc(C2=NNC(=NC3CC3)SC2)c(C)n1-c1ccccc1F	PrP 5UTR inh 94.3 | PrP 5UTR single 96.2
N#Cc1nccnc1OC1CCC(NC(=O)Cc2cccs2)CC1 (stereo not given)	none (no result: PfHsp40 rescue, BJeLR viability, PrPC surface inh, Yp Topo-I inh, PrP 5UTR inh)
CCOC(=O)C1C(=O)CC(C)(O)C(C(=O)OCC)C1c1cccc(OC(F)(F)C(F)F)c1 (stereo not given)	none
CS(=O)(=O)N(CC(=O)NCCSc1ccccn1)c1ccc(F)cc1	PrP 5UTR inh 51.8 | PrP 5UTR single inactive
CCOC(=O)c1c(NS(=O)(=O)c2ccccc2)n(CCc2ccccc2)c2nc3ccccc3nc12	none (no result: PfHsp40 rescue, BJeLR viability, PrPC surface inh, Yp Topo-I inh, PrP 5UTR inh)
Cc1ccccc1Cn1nc(C)c(NC(=O)c2cc(-c3ccco3)on2)c1C	none
O=C(Nc1ccc(N2CCN(C(=O)c3ccccc3)CC2)cc1)c1ccc(Br)o1	none
Cc1nnc(SCC(=O)Nc2cc(-c3cc(C)c(C)cc3C)nn2-c2ccccc2)s1	PrP 5UTR inh 58.9 | PrP 5UTR single inactive
COC(=O)N1CCC(CNC(=O)CN2C(=O)CCC2=O)CC1	none (no result: PfHsp40 rescue, BJeLR viability, PrPC surface inh, Yp Topo-I inh, PrP 5UTR inh)
Cc1cc(N)nc(=O)n1C1CC(O)C(CO)O1 (stereo not given)	PrP 5UTR inh 59.3 (no result: BJeLR viability) | PrP 5UTR single inactive
COc1ccc(CC2C(=O)NC(C)C(=O)N(C)C3C(=O)N(C)C(Cc4ccc(O)c(c4)Oc4ccc(cc4)C3O)C(=O)NC(C)C(=O)NC(C)C(=O)N2C)cc1 (stereo not given)	PrPC surface inh 87.2, PrP 5UTR inh 53.4 (no result: BJeLR viability) | PrP 5UTR single inactive | PrPC confirm 94.9 | LD9 cytotox 38.2
CCOc1ccc(-c2ccc(N3CCN(C(=O)NCc4ccccc4)CC3)nn2)cc1	none (no result: PfHsp40 rescue, BJeLR viability, PrPC surface inh, Yp Topo-I inh, PrP 5UTR inh)
COc1ccc(C2/C(=C(/O)c3ccc(Cl)cc3)C(=O)C(=O)N2CCN2CCOCC2)c(OC)c1 (stereo not given)	PrP 5UTR inh 63.2 (no result: SSB-PriA inh) | PrP 5UTR single inactive
CCCOc1ccc2cc(-c3ccccn3)c(=O)oc2c1	PrP 5UTR inh 77.8 | PrP 5UTR single 57.0
O=C(c1cc(S(=O)(=O)NCc2ccco2)ccc1Br)N1CCOCC1	PrP 5UTR inh 79.2 (no result: BJeLR viability) | PrP 5UTR single inactive
CCOC(=O)C1Oc2ccccc2C(c2ccc(C)cc2)=C1C(=O)OC (stereo not given)	none (no result: BJeLR viability)
CC(O)C1C=CC=CC(=O)OC2CC3OC4C5OC5(C)C(O)CC4(COC(=O)C(O)C(C)CCO1)C2(C)C31CO1 (stereo not given)	PrPC surface inh 92.1, PrP 5UTR inh 70.1 (no result: SSB-PriA inh, PfHsp40 rescue, BJeLR viability) | PrP 5UTR single 82.8 | PrPC confirm 98.7 | LD9 cytotox 40.1
CN(C)c1cncc(O[C@H]2CCN(C(=O)Cc3c[nH]c4ccccc34)C2)n1	none (no result: PfHsp40 rescue, BJeLR viability, PrPC surface inh, Yp Topo-I inh, PrP 5UTR inh)
COc1ccccc1-c1ccc(N2CCN(S(=O)(=O)/C=C\c3ccccc3)CC2)nn1	none (no result: PfHsp40 rescue, BJeLR viability, PrPC surface inh, Yp Topo-I inh, PrP 5UTR inh)
CNc1c2cccc(C)c2nc2c(C(=O)NCCN(C)C)cccc12	PrPC surface inh 29.4, PrP 5UTR inh 96.3 (no result: BJeLR viability) | PrP 5UTR single 95.6 | PrPC confirm 61.8 | LD9 cytotox 59.1
